The source of these data is PubChem BioAssay (EPA / NIEHS).

Inconclusive results are not listed. Calls of active or inactive are those of the source. The calls were made as follows: active = hit-call score of the fitted dose curve at least 0.9, where 1 is the maximum; inconclusive = response in the unintended direction; inactive = score below 0.9.

For orientation: AC50 means the concentration at which the activity in the assay is half-maximal.

Ratio of Nucleoli Translocation and Cytoplasm, AR (gene 367), sequence (P10275 whole entry, looked up, the tested form may be a part): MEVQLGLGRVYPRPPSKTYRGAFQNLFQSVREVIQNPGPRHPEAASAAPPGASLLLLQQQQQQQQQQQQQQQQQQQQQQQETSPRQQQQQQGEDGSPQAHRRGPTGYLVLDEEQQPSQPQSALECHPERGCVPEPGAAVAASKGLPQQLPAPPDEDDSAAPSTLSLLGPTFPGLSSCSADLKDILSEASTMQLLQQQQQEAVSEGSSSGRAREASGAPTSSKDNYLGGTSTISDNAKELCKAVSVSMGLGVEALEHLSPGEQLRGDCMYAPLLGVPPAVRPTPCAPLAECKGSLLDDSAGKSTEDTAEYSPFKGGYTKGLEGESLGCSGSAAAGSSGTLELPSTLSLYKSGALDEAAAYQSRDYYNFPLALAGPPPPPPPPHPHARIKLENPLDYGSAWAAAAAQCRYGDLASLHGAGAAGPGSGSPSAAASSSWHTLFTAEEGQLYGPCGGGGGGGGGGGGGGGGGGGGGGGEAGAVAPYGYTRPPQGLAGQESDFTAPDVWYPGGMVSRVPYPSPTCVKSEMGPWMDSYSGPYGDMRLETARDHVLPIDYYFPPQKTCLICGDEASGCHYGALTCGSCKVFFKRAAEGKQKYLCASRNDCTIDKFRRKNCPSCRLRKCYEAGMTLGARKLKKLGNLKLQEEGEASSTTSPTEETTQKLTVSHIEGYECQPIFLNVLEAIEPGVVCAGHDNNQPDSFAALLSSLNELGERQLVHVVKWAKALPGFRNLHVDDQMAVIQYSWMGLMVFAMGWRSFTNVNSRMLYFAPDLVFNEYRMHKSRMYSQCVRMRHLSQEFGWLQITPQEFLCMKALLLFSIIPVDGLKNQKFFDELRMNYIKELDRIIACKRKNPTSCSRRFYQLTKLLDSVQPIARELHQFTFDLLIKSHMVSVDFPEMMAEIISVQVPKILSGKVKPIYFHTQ

The target of this assay is Ratio of Nucleoli Translocation and Cytoplasm, AR (gene 367) (UniProt P10275). Kind of assay: UPITT_HCI_U2OS_AR_TIF2_Nucleoli_Cytoplasm_Ratio_Antagonist: University of Pittsburgh U2OS Androgen Receptor-Transcriptional Intermediary Factor 2 (AR-TIF2) Antagonism High Content Imaging Assay for Ratio of Nucleoli Translocation and Cytoplasm (AID 2283999).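 Also: antagonists lower the DHT-driven ratio of nucleolar to cytoplasmic red signal.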 From the text:
UPITT_AR_TIF2_PPIB is a cell-based, high-content imaging assay that uses U2OS, a human osteosarcoma cell line, expressing a human androgen receptor fused to red fluorescent protein and the coactivator TIF2 fused to green fluorescent protein. UPITT_HCI_U2OS_AR_TIF2_Nucleoli_Cytoplasm_Ratio_Antagonist is one of four assay components measured from the UPITT_AR_TIF2_PPIB assay. It is designed to make measurements of the ratio of red fluorescence localized in the nucleolar region of the cell nucleus to red fluorescence localized in the cytoplasm as detected with high-content fluorescent imaging.Data from the assay component UPITT_HCI_U2OS_AR_TIF2_Nucleoli_Cytoplasm_Ratio_Antagonist was analyzed into 1 assay endpoint. This assay endpoint, UPITT_HCI_U2OS_AR_TIF2_Nucleoli_Cytoplasm_Ratio_Antagonist, was analyzed in the positive analysis fitting direction relative to DHT as the baseline of activity. Using a type of binding reporter, measures of receptor for loss-of-signal activity can be used to understand the binding at the pathway-level as it relates to the gene AR.
Daughter plates containing 2 uL of 10 mM compounds in DMSO were prepared and replicated from the 384-well Library of Pharmacologically Active Compounds (LOPAC) master plates using the Bravo outfitted with a 384-well transfer head. Aluminum adhesive plate seals were applied with an Abgene Seal-IT 100 (Rochester, NY) plate sealer, and the plates were stored at -20 C in a Matrical MatriMinistore (Spokane, WA) automated compound storage and retrieval system. For screening, LOPAC daughter plates were withdrawn from -20C storage, thawed to ambient temperature, centrifuged 1-2 min at 50 g, and the plate seals were removed before the transfer of 98 uL of serum-free tissue culture medium (SFM) into wells using the BioTek Microflo liquid handler (BioTek, Winooski, VT) to generate a 200 uM intermediate stock concentration of library compounds (2.0% DMSO). The diluted compounds were mixed by repeated aspiration and dispensation using a 384-well P30 dispensing head on the Evolution P3 (EP3) liquid handling platform (PerkinElmer, Waltham, MA) and then 5 uL of diluted compounds was transferred to the wells of assay plates. In the LOPAC screen, compounds were individually tested at a final concentration of 20 uM (0.2% DMSO). After the diluted compounds had been transferred from the daughter plates to the primary HCS assay plates, aluminum adhesive plate seals were applied and the diluted daughter plates were stored frozen at -20C. To confirm active compounds identified in the primary screen, we withdrew the LOPAC daughter plates containing the 200 uM intermediate concentration of library compounds (2.0% DMSO) from -20C storage, thawed them to ambient temperature, centrifuged them for 1-2 min at 50 g, and removed the plate seals. A work list was generated to direct the Multiprobe Janus liquid handling platform (PerkinElmer) to cherry pick 75 uL from the wells of the diluted daughter plates that were flagged active in the primary screen and to reformat these into a 384-well plate hit confirmation daughter plate. Five microliters of primary HCS active compounds was then transferred into triplicate wells of assay plates using a 384-well P30 dispensing head on the Evolution P3 (EP3) liquid handling platform (PerkinElmer). […] Daughter plates containing 2 uL of the serially diluted compounds in DMSO were prepared and replicated from the 384-well serial dilution master plates using the Bravo outfitted with a 384-well transfer head. Aluminum adhesive plate seals were applied and plates were stored at -20C. For testing in the bioassays, daughter plates were withdrawn from -20C storage, thawed to ambient temperature, centrifuged for 1-2 min at 50 g, and the plate seals were removed before the transfer of 38 uL of SFM into wells using the BioTek Microflo liquid handler (BioTek) to generate an intermediate stock concentration of library compounds ranging from 1.95 to 500 uM (5.0% DMSO). […]
With `Cc1cc(Cl)ccc1OCC(=O)O`, the result was inactive.
As for `N#Cc1nn(-c2c(Cl)cc(C(F)(F)F)cc2Cl)c(N)c1S(=O)C(F)(F)F` (configuration not stated), the result was inactive.
For `CC(C)Oc1cc(-n2nc(C(C)(C)C)oc2=O)c(Cl)cc1Cl`, the result was inactive.
Consider `CCON=C(CC)C1=C(O)CC(c2c(C)cc(C)cc2C)CC1=O` (configuration not stated), for which the result was inactive.
In the case of `CN(C)C(=S)SSC(=S)N(C)C`, the AC50 was 9.92 µM (active).
As to `O=C(Nc1ccccc1)Nc1ccnc(Cl)c1`, the outcome was inactive.
Still for that read-out and setting: the same measure for `Cc1ccc(-c2c(Cl)nc(C#N)n2S(=O)(=O)N(C)C)cc1`: “inactive”; for `CCCC1COC(Cn2cncn2)(c2ccc(Cl)cc2Cl)O1` (configuration not stated): “inactive”; for `N#CC(CCc1ccc(Cl)cc1)(Cn1cncn1)c1ccccc1` (configuration not stated): “inactive”.
Consider `CCOC(=O)CC(SP(=S)(OC)OC)C(=O)OCC` (configuration not stated), for which the AC50 was 69.2 µM (active).
Consider `CS/C(C)=N/OC(=O)N(C)SN(C)C(=O)O/N=C(\C)SC`, for which the half-maximal activity concentration (AC50) is 13.8 µM (active).
Take `CO/C=C(/C(=O)OC)c1ccccc1Oc1cc(Oc2ccccc2C#N)ncn1`: the outcome was inactive.
